# Compound activity: PubChem, National Center for Advancing Translational Sciences (NCATS)
# Sampled rows, rich in hits. Any-hit rate of the full collection: about 1.3%.
# TRPV1 potentiator: enhances activation of the human vanilloid receptor TRPV1 | potentiation, % at 8.33 µM | TRPV1-expressing cells, Fluo-8 calcium influx, capsaicin EC20 potentiation | 320,000 compounds, 0.02% hits | AID 540277 | Q8NER1; in the data active = potentiation above about 80%; inconclusive = between about 30% and that limit; note: 0% is about no effect
#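 Cells expressing TRPV1 were dye-loaded with Fluo-8 and read kinetically: 10 s baseline, 3 min after compound (agonist portion), then 2 min after EC20 capsaicin (allosteric enhancer portion). Calcium-bound dye fluorescence at 480/520 nm.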
# TRPV1 ag: human TRPV1 agonism | Q8NER1 | TRPV1-expressing cells, Fluo-8 calcium influx, agonist mode | activation, % at 8.33 µM | 320,000 compounds, 0.19% hits | AID 540275; in the data active = activation above about 80%; inconclusive = between about 30% and that limit; note: 0% is about no effect
#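 Cells expressing TRPV1 were dye-loaded with Fluo-8 and read kinetically: 10 s baseline, 3 min after compound (agonist portion), then 2 min after EC20 capsaicin (allosteric enhancer portion). Calcium-bound dye fluorescence at 480/520 nm.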
# KCNH2 3.1 block: inhibitors of human KCNH2 3.1 potassium channel isoform. activity change, % (tested at about 1.8 µM). 340,000 compounds, 0.95% hits. U2OS KCNH2 3.1, thallium flux FluxOr; hits give low values. AID 720553;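 active = maximum activity change below -70%; inconclusive = maximum activity change from -70% to -50%; inactive = maximum activity change above -50%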;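 note: thallium influx rate constant from kinetic fluorescence after stimulation buffer; % is set by controls: 0 for no effect and ±100 for the full control effect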
#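 Kinetic fluorescence (2 min after stimulation buffer) measures Tl+ influx through KCNH2 3.1 expressed by viral transduction in U2OS cells; the rate constant is normalized against DMSO controls serving as positive and negative references.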
# MBNL1 CUG block: blocks human MBNL1 binding to CUG repeat RNA; Q9NR56; TR-FRET MBNL1-His/biotin-(CUG)12 binding, 665/545 ratio; Potency, µM (doses to about 57.5 µM), without a hit: at the top dose activity change, negative = inhibition, most hits filed as inhibitors; 280,000 compounds, 0.036% hits; active = well fitted inhibition curve with a large enough effect in the signal ratio, with a control signal flat, not every such curve was filed as active; inconclusive = small, poorly fitted or top-dose-only effect, or effect the other way, or a change in a side signal; inactive = no such curve, though single readings can be large or run the other way; the % refers to the signal ratio; note: potency is the fitted concentration of half-maximal effect; % is set by controls: 0 for no effect and ±100 for the full control effect
#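 Compound titration spanned 92 nM–58 uM against the MBNL1-His/biotin-(CUG)12 complex. After 60 min at room temperature with 5 nM streptavidin-XL665 and 0.055 ng/ul terbium anti-His, ratiometric 665/545 nm emission (Ex 340 nm) normalized to controls.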
# KCNH2 WT inh: inhibitors of human wildtype KCNH2 potassium channel | Q12809 | U2OS, BacMam KCNH2, thallium flux FluxOr; hits give low values | activity change, % at 1.84 µM | 340,000 compounds, 0.37% hits | AID 720551;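 active = maximum activity change below -70%; inconclusive = maximum activity change between -70% and -50%; inactive = maximum activity change above -50%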; note: % is set by controls: 0 for no effect and ±100 for the full control effect
#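 U2OS cells transduced with wild-type KCNH2 virus are loaded with FluxOr dye for 45 min, and thallium flux is measured in kinetic reads before and after stimulation buffer. Rate constants are normalized to DMSO controls.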
# * marks the source's active call; other numbers are inactive results; ? = inconclusive; / = no result shown.
SMILES,TRPV1 potentiator,TRPV1 ag,KCNH2 3.1 block,MBNL1 CUG block,KCNH2 WT inh
CN(C)S(=O)(=O)N1C(=O)c2ccccc2C1=O,-4.2,-4.1,-0.1,16.3%,-22.7
CC(=O)OC1C(N2CCCCC2)c2c(ccc(/C=C/C(=O)N3CCCCC3)c2O)OC1(C)C (configuration not stated),-18.1,80.6*,-5.8,5.7%,-10.9
O=C(NC1CCN(Cc2ccccc2)CC1)c1cccc(NS(=O)(=O)c2ccc(Br)cc2)c1,/,/,-26.7,/,17.2
CCCN1CCC(=O)N([C@H](COc2ccccc2)c2ccccc2)CC1,-1.8,17.6,-95.4*,9.4%,19.9
COc1cc(/C=N/NC(=O)c2cccnc2)ccc1OCC(=O)Nc1ccccc1Cl,9.7,-3.5,-97.3*,/,0.4
CC(=O)C1(O)C(C)CC2C3CC(F)C4(O)CC(O)CCC4(C)C3CCC21C (configuration not stated),/,/,18.7,/,3.3
CCOC(=O)N1CCN(c2ccc([N+](=O)[O-])cc2)CC1,-23.2,?,-22.3,?,1.9
O=C(CSc1nnc(-c2ccccc2)o1)OCc1ccccc1,1.2,2.4,8.2,-6.5%,2.7
CN(C)S(=O)(=O)c1ccc(Cl)c(NC(=O)CSc2nc3ccccc3c(=O)n2CCCN2CCOCC2)c1,1.0,5.4,1.9,-8.1%,17.6
COC(=O)c1cc(NC(=O)c2cc(C)oc2C)cc(C(=O)OC)c1,2.1,0.4,-14.3,-4.6%,-193.1*
CCCCNc1c(-c2ccc(SC3CCCCC3)cc2)nc2ccccn12,-5.7,?,-80.6*,/,?
C[C@H](CO)N1C[C@H](C)[C@@H](CN(C)C(=O)NC2CCCCC2)Oc2ccc(NC(=O)C3CC3)cc2C1=O,/,/,14.9,/,-8.6
COc1cc(C)ccc1OCC(=O)NC1CCCCCC1,-19.5,?,-15.1,/,1.5
O=C(Nc1ccncc1NC(=O)c1cccc([N+](=O)[O-])c1)c1cccc([N+](=O)[O-])c1,-0.3,0.4,-22.5,5.0%,2.6
CCCn1ncc(CN2CCC(n3nccc3NC(=O)c3ccccc3OC)CC2)c1C,7.5,-0.3,-94.8*,-2.2%,?
COc1ccc(C(=O)Nc2ccc(C3=NNC(=O)CC3C)cc2NC(=O)c2ccc(OC)cc2)cc1 (configuration not stated),-2.9,83.5*,-1.8,-1.0%,-4.5
CC1CCN(c2ccc(C=O)o2)CC1,-3.6,-4.2,-195.9*,?,/
CCC(C)Sc1cc(-c2nc3ccc(C)cn3c2NCc2ccccc2)ccc1OC (configuration not stated),/,/,-101.5*,/,?
CN(CCc1ccccc1)C(=O)c1ccc(NC(=O)Cc2ccc(NC(=O)C3CCN(C(=O)C4CC4)CC3)cc2)cc1,/,/,-73.4*,/,2.8
COc1ccc(NC(=O)CCCSc2nc(-c3ccco3)cc(C(F)(F)F)n2)cc1OC,-10.2,83.2*,3.0,6.8%,-2.5
CCOC(=O)c1c(N)nn(C(C)=O)c1-c1ccccc1,-6.8,-0.7,-72.5*,2.8%,-7.7
Cc1ccc(C)c(NC(=S)N2CCC(NC(=O)c3ccccc3)CC2)c1,-2.9,-1.6,14.5,-4.2%,5.3
COCC(=O)OCC(=O)N1N=C(c2ccc(Cl)cc2)CC1c1ccco1 (configuration not stated),1.3,-2.4,-15.6,/,-12.8
CCCCNc1c(-c2ccc(Sc3ccc(OC)cc3)cc2)nc2cc(C)ccn12,/,/,-84.4*,/,?
O=C(NC1CCCCC1)N1CCC(c2nc3ccccc3[nH]2)CC1,7.9,-6.8,11.3,-4.8%,-4.5
COc1ccc(/C=C/C(=O)NCCCN2CCOCC2)cc1,-2.6,-0.1,4.7,15.5%,-1.9
CC(C)C[C@@H](CSc1ccc(Br)cc1)N1CCN(CCc2ccccc2)CCC1=O,12.6,11.0,/,0.9%,/
CCc1ccc(NC(=O)c2sc3nc(C)nc(N4CCN(c5ccccn5)CC4)c3c2C)cc1,2.2,2.0,?,?,-9.0
COc1ccc(CCNC(=O)c2ccc(CN3CCC(Cc4ccccc4)CC3)cc2)cc1OC,-9.2,8.3,-92.7*,?,-22.8
CC(C)CCSc1nc(N2CCOCC2)c2c(c1C#N)CC(C)(C)OC2,-17.6,91.1*,-12.3,1.7%,27.7
